High-throughput results deposited in PubChem BioAssay by several laboratories.
Rows were chosen to be rich in hits. Some 2.8% of all compounds tested hit in one or more screens of this group.
EBV LMP1 NFkB – inhibitors of Epstein-Barr LMP1-induced NF-kappaB reporter | LMP1-induced NF-kappaB luciferase reporter cells, luminescence | AID 504558 | inhibition, % at 12.5 µM | 350,000 compounds, 0.69% hits; in the data active = inhibition above about 41%; inconclusive = no clear call, values can overlap the other calls;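 also: 0% = neutral control wells and 100% = reference inhibitor control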
Peg3 promoter – inhibitors of Peg3 promoter | inhibition, % at 20 µM | HeLa PEG-Prom luciferase reporter, luminescence, overnight | AID 588405 | 360,000 compounds, 1.7% hits;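 active = inhibition of at least 50% at 20 µM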
Shn3 3UTR inh – reduces Shn3 3'UTR luciferase signal in osteoblasts; inhibition, % at 12.5 µM; Clone20 osteoblast Shn3 3'UTR firefly luciferase, 24 h; 360,000 compounds, 0.52% hits;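 active = mean inhibition of at least 75% with every replicate also reaching 75%; inconclusive = mean inhibition at least 75% but some replicate below; inactive = mean inhibition below 75%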;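 also: 0% = median of neutral control wells and 100% = pilot-screen positive control compound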
TRPM1 prom inh – inhibitors of MITF-driven TRPM1 promoter in melanoma cells. SK-MEL-5 TRPM1 promoter luciferase, 24 h. 330,000 compounds, 0.83% hits. inhibition, % at 12.5 µM;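 active = mean inhibition across replicates of 60% or more, whatever share of single replicates reaches that level; inconclusive = some that reach 60%, reason not given; inactive = mean inhibition across replicates below 60%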
PAX8 reporter – lowers PAX8-driven luciferase in RMG-I cells | AID 652154 | RMG-I TPO-luciferase reporter, SteadyGlo, 24 h | 360,000 compounds, 1.2% hits | inhibition, % at 12.6 µM;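 active = mean replicate inhibition at least 60% with every replicate also reaching 60%; inconclusive = only one of the two criteria is met; inactive = mean below 60% and not all replicates reaching 60%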;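 also: luciferase light reporting Pax8 driven TPO promoter activity; plate controls were median of neutral control wells for no effect and mitoxantrone controls for full effect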
HIF-2a block – inhibitors of HIF-2a; 360,000 compounds, 0.72% hits; AID 624352; inhibition, % at 18.8 µM; 786-0 RCC cells HIF-2a reporter, luciferase luminescence, overnight;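 active = inhibition of the luminescence signal of 40% or more relative to plate controls, in a single-dose primary screen at 18.75 µM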
Mdm2 MdmX conf – Mdm2/MdmX (human) interaction inhibition, confirmed; SaOS-2 split-luciferase Mdm2/MdmX complementation, luminescence; inhibition, % at 8 µM; 740 compounds, 99% hits; shares compounds with HIF-2a block;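 active = mean inhibition of the luminescence signal across two replicates at or above 26 percent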
Target sequence (O15151 whole entry, looked up): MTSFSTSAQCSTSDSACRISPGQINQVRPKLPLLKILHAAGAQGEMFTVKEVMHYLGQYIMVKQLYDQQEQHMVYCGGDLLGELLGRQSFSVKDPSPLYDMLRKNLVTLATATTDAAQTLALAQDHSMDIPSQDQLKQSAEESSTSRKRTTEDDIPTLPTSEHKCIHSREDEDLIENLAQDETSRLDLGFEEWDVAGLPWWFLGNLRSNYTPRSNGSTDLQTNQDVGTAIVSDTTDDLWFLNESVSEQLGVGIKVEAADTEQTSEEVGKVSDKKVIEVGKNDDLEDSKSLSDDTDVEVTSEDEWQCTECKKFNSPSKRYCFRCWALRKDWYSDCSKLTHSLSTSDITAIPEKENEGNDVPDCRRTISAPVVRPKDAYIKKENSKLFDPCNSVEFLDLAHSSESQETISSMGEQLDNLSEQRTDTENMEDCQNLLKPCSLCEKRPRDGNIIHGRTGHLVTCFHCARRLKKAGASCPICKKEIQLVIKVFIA
Target sequence (Q00987 whole entry, looked up): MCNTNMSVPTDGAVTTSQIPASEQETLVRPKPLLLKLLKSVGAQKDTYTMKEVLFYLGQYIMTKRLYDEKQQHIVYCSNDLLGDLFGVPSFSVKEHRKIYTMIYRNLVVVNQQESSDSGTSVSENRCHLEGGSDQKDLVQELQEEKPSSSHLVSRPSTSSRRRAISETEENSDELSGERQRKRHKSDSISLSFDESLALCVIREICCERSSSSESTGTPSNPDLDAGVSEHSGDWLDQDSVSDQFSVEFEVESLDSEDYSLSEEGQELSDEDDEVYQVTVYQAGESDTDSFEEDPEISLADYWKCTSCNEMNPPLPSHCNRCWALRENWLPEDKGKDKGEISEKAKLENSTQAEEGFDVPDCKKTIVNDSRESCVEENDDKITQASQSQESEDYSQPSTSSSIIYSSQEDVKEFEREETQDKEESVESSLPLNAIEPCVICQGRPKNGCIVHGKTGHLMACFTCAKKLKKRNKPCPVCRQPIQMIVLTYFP
HIF-2a conf – confirmation of HIF-2a inhibitors; 786-0 RCC cells, HIF-2a luciferase reporter luminescence, overnight; inhibition, % at 18.8 µM; shares compounds with HIF-2a block; 1,800 compounds, 56% hits;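 active = mean inhibition across four replicates of at least 40 percent at the single tested concentration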
HIF-1a cs – HIF-1a inhibition counter-screen for HIF-2a hits | MiaPaCa-2 HIF-1a luciferase reporter, desferoxamine, overnight | inhibition, % at 18.8 µM | shares compounds with HIF-2a block | 1,800 compounds, 72% hits;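 active = mean inhibition of the reporter signal across four replicates at the single tested dose of 50% or more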
Numbers without * were called inactive; u = inconclusive; x = no result given.

SMILES	EBV LMP1 NFkB	Peg3 promoter	Shn3 3UTR inh	TRPM1 prom inh	PAX8 reporter	HIF-2a block	HIF-2a conf	HIF-1a cs	others
COc1ccc(CNC(=O)C[C@H]2C=C[C@@H](NC(=O)c3cccc(F)c3)[C@@H](CO)O2)cc1	x	x	x	x	6.6	x	x	x
Cc1ccc(NC(=O)c2cc(N3C(=O)CCC3=O)ccc2N2CCOCC2)cc1	-3.1	1.4	-5.8	-1.8	3.7	19.2	x	x
Cc1c(S(=O)(=O)Nc2ccc3c(c2)OCCO3)cnn1C	-8.0	4.1	-4.6	-3.2	-1.0	13.2	x	x
Cc1ccc(NC(=O)c2cccnc2)cc1S(=O)(=O)N1CCOCC1	0.1	5.4	3.9	-3.5	2.6	18.6	x	x
Cc1ccccc1NC(=O)Nc1ccc2c(c1)C(=O)N(C)[C@@H]1CC[C@@H](CC(=O)O)O[C@@H]1CO2	x	x	x	x	-10.0	x	x	x
O=S(=O)(CC(CN1CCCC1)N1CCCC1)c1ccc2ccccc2c1 (stereo not given)	-2.4	80.3*	14.9	76.2*	x	22.0	x	x	Mdm2 MdmX conf=103.2*
Cc1nn(Cc2ccc(Cl)cc2Cl)c(C)c1NC(=O)CCl	20.9	43.6	-35.9	37.9	4.5	15.8	x	x	Mdm2 MdmX conf=103.0*
CCC(C(=O)NCc1ccccc1)n1c(CSCCOc2ccccc2)nc2ccccc21 (stereo not given)	x	x	x	x	1.8	64.0*	74.2*	77.2*
C#CCn1c(S(=O)(=O)Cc2ccc(F)cc2)nc(-c2ccccc2)c1-c1ccccc1	42.6*	11.0	21.3	-16.8	x	-5.6	x	x	Mdm2 MdmX conf=101.2*
CC[n+]1ccccc1/C=C/c1ccc(N(C)C)cc1	8.8	5.2	80.0	42.3	49.3	8.3	x	x
CSc1nnc(NC(=O)c2nc(S(=O)(=O)Cc3cccc(C)c3)ncc2Cl)s1	u	101.3*	96.0*	81.0*	30.8	72.9*	33.3	107.4*	Mdm2 MdmX conf=103.0*
Cn1c(/C=C/c2cccc([N+](=O)[O-])c2)c([N+](=O)[O-])c(=O)n(C)c1=O	15.7	32.4	-15.4	48.9	49.7	45.4*	38.5	57.5*
COCCNC(=O)[C@H](CSCc1ccccc1)N1Cc2ccccc2C1=O	-4.9	10.5	20.8	-1.0	6.1	48.1*	14.2	-6.1
C[C@@H]1CCCCO[C@@H](CN(C)CC2CCCCC2)[C@H](C)CN([C@H](C)CO)C(=O)c2cc(NC(=O)c3ccncc3)ccc2O1	x	x	x	x	-3.7	x	x	x
O=C(O)c1ccc(Cl)c(S(=O)(=O)N2CCCC2)c1	-11.6	8.2	-2.4	-5.4	-7.5	41.4*	1.4	1.4
CC(C)c1cn(CC[C@@H]2CC[C@@H](NS(=O)(=O)c3ccc(F)cc3)[C@H](CO)O2)nn1	x	x	x	x	14.9	x	x	x
Cc1ccc(NC(=O)c2cc(CC(C)C)nc3ccccc23)cc1	-12.6	0.3	15.5	22.1	38.5	17.6	x	x	Mdm2 MdmX conf=93.7*
Nc1nc(CN2CCN(Cc3ccccc3)CC2)nc(Nc2ccccc2)n1	-5.6	23.3	10.6	12.1	x	8.0	x	x
CCOC(=O)c1c(C)nn(-c2ccc(NC(=O)/C=C/C(=O)O)cc2)c1C	13.9	12.6	x	9.0	18.3	74.5*	48.2*	30.0
O=C(C[C@H]1C[C@H]2c3cc(NC(=O)C4CCC4)ccc3O[C@H]2[C@H](CO)O1)NCc1cc(F)ccc1F	x	x	x	x	16.2	x	x	x
Cc1ccc(-n2c(=O)cc(N3CC(C)OC(C)C3)[nH]c2=O)cc1 (stereo not given)	-4.6	-0.8	1.3	x	1.6	-0.6	x	x
Cc1nn(C)cc1S(=O)(=O)Nc1ccc2c(c1)OCCO2	31.8	21.9	18.3	-9.7	13.9	40.6*	44.5*	55.9*
